Screening results deposited in PubChem BioAssay by The Scripps Research Institute Molecular Screening Center.
Rows were chosen to be rich in hits. Some 4.1% of all compounds tested hit in one or more screens of this group.
ssDAF12 agonist – S. stercoralis DAF-12 nuclear receptor activators, primary screen, cell-based, luminescence, HEK293, GRIP1 co-expression, lit1-tk-luc. Nuclear hormone receptor DAF-12 (Strongyloides stercoralis). HEK293 ssDAF-12/GRIP1 lit1-tk-luc reporter; % of 3 µM dafachronic acid response. activation, % at 6.8 µM. 1% of 370,000 active. AID 652126, 2013;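 active = activation above the mean over all tested compounds plus 3 SD, cut at about 0.9% in these data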;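 also: 0% = DMSO-only wells and 100% = 3 µM delta7-dafachronic acid wells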
DAX1 inh-1 – DAX1 (NR0B1) inhibitors on StAR promoter, primary screen, cell-based, luminescence, SF-1 (NR5A1), full-length DAX-1 | AID 652010, 2013 | 1.1% of 370,000 active | inhibition, % at 6.8 µM | HEK293T StAR-luciferase reporter, SF-1/DAX-1 repression relief;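 active = inhibition above the mean over all tested compounds plus 3 SD, cut at about 3.6% in these data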;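 also: 0% = DAX-1 cells with DMSO and 100% = cells lacking DAX-1 with DMSO; higher inhibition means more luminescence from relief of DAX-1 repression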
DAX1 inh-2 – DAX1 (NR0B1) inhibitors, primary screen, cell-based, HEK293, Gal4-DAX1, luciferase luminescence; HEK293 Gal4-DAX1 luciferase reporter; inhibition, % at 6.75 µM; 0.99% of 340,000 active; AID 504766, 2011;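 active = inhibition above the mean over all tested compounds plus 3 SD, cut at about 4.2% in these data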;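 also: 0% = DAX1-transfected cells with DMSO and 100% = empty-vector control cells with DMSO; inhibition shows as a rise in luminescence from relieved DAX1 repression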
Target sequence (P51843 207-470 limits assumed): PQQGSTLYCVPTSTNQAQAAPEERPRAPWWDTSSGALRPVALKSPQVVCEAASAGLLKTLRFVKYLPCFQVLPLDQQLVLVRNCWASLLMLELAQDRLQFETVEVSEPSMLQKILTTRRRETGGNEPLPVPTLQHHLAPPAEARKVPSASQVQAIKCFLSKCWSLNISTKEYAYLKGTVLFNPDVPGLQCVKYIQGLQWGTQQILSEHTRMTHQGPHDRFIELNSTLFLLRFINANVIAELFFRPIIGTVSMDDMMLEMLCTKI
hcDAF-12 act – H. contortus DAF-12 nuclear receptor activators, primary screen, cell-based, luminescence, HEK293, lit1-tk-luc reporter. HEK293 hcDAF-12 lit1-tk-luc reporter; 0% DMSO, 100% Δ7-dafachronic acid. activation, % at 6.8 µM. 1.4% of 370,000 active;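 active = activation above the mean of all tested compounds plus 3 SD, cut at about 5.5% in these data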;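 also: 100% = response to 3 µM Δ7-dafachronic acid high control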
hgDAF-12 ag – H. glycines DAF-12 receptor agonists, primary screen, cell-based, luminescence, HEK293, GAL4 fusion, UAS-luciferase; HEK293 GAL4-hgDAF12 UAS-luciferase reporter, agonist luminescence; normalized to butyrate control; activation, % at 6.8 µM; 1.8% of 370,000 active;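 active = activation above a cutoff set at the mean of all screened compounds plus 3 SD, cut at about 10% in these data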;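 also: 0% = DMSO wells and 100% = sodium butyrate wells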
The depositor's hits bear a star; . = not tested or not shown.

SMILES | ssDAF12 agonist | DAX1 inh-1 | DAX1 inh-2 | hcDAF-12 act | hgDAF-12 ag
Cn1ccnc1C(=O)O[C@@H]1CCC[C@@]2(C(=O)N(Cc3ccccc3)c3ccccc32)[C@H]1NC(=O)CCc1ccccc1 | -1.1 | -1.1 | . | -2.7 | -1.0
NS(=O)(=O)c1cc(C(=O)OCC(=O)Nc2ccc(Cl)cc2[N+](=O)[O-])ccc1Cl | -0.6 | -0.1 | 1.7 | 3.0 | 1.9
CCCCCCCCN1C(=O)[C@@H](CC(=O)NCc2cccc3ccccc23)C[C@@]2(C(=O)OC)C1=C[C@H](COCc1ccccc1)O[C@@H]2C | -1.2 | -1.1 | . | -1.2 | 2.1
O=C(O)CCC(=O)/C=C/c1ccccc1 | -0.7 | -0.6 | 2.4 | -1.7 | 0.7
CCOC(=O)c1cnc2c(N=Nc3ccccc3)c(N)nn2c1N | 0.9* | 2.0 | 0.2 | 1.3 | 7.2
C/C(=N\NC(=O)c1c(Br)c(C)nn1C)c1cccc(NC(=O)c2ccccc2F)c1 | -1.6 | 0.4 | -0.9 | -1.1 | -1.3
O=C(N/N=C\CCc1ccccc1)c1ccco1 | -0.2 | 2.3 | 1.8 | 3.2 | 12.8*
C[C@H](CO)N1C[C@H](C)[C@@H](CN(C)C(=O)Nc2cccc(F)c2)OCc2cn(nn2)CCCC1=O | -1.0 | -1.1 | . | -0.5 | 2.6
CCCN1CCS(=O)(=O)N(Cc2cn(Cc3ccc(Cl)cc3)nn2)C(C(=O)OC)C1 (stereo not given) | -1.3 | -0.9 | . | 3.3 | -0.1
Cc1noc(C)c1C(=O)Nc1ccc(N(C)C)cc1 | -0.8 | -0.5 | 0.9 | -2.1 | -1.0
Oc1ccc(/C=N/Nc2ccc(C(F)(F)F)cn2)cc1 | 0.2 | 4.4* | -0.3 | 2.6 | 8.6
COC(=O)C1=C(C)N(Cc2cccc(C(F)(F)F)c2)C(=NCC2CC2)NC1c1cccc(F)c1 (stereo not given) | -0.2 | 1.4 | . | -1.6 | -2.2
COc1oc(-c2ccccc2)nc1C(F)(F)F | -0.1 | 0.8 | 4.3* | -1.3 | -0.1
COC(=O)C1=C(C)N(C)C(=NCC2CC2)NC1c1ccccc1 (stereo not given) | -0.8 | -2.2 | . | 0.9 | 1.0
CC(C)CN1CCCC(N2CCN(c3cccc(Cl)c3)CC2)C1 (stereo not given) | -0.5 | 0.1 | -0.4 | 6.3* | 7.7
S=C(c1ccc(-c2cccc(Cl)c2)o1)N1CCOCC1 | -0.4 | 3.5 | 3.1 | 5.5 | 13.1*
COc1cccc(N2CCN(c3ccc(N4C(=O)CCC4=O)cc3[N+](=O)[O-])CC2)c1 | -1.3 | -0.7 | 6.6* | -1.3 | 1.9
COc1cc(SC)ccc1C(=O)Nc1ccncc1 | -1.2 | -0.8 | -1.6 | -1.7 | 3.7
CN(C=O)c1ccc(CSc2ccccc2)cc1 | -0.7 | 0.7 | 0.1 | 5.5 | 11.8*
O=S(=O)(CC1NCCc2ccccc21)NCc1ccccc1 (stereo not given) | -0.1 | 0.2 | . | 1.9 | -1.6
CC(C)C[C@H](N)C(=O)N1CCC(C(=O)N[C@H](C(=O)NC(C)c2ccccc2)C(C)C)CC1 (stereo not given in full) | -0.6 | 0.9 | 5.5* | -0.2 | 0.4
C/C(CC(=O)Nc1ccc(F)cc1)=N\NC(=O)c1ccccn1 | -0.7 | 2.2 | 0.1 | 3.7 | 11.0*
C[C@@H]1[C@@H](c2ccccc2)c2cc3ccccc3nc2-c2nc3ccccc3cc2[C@@H]1C(=O)N1CCCC1 | -0.4 | -0.4 | . | 0.7 | -2.0
COc1ccccc1/C=C/C(=O)OCC(=O)Nc1ccc2c(c1)OCCO2 | -1.1 | 0.4 | -0.2 | 0.2 | 0.1
C=CCc1ccc(OCc2ccc(C(=O)O)o2)c(OC)c1 | -0.1 | 2.2 | -1.3 | 6.0* | 10.4
SMILES | ssDAF12 agonist | DAX1 inh-1 | DAX1 inh-2 | hcDAF-12 act | hgDAF-12 ag
Cc1ccc(Cn2cc(COC(=O)N3CCCC3)nn2)cc1 | -0.3 | 0.1 | . | -3.9 | -1.4
Cn1cc(C(=O)N/N=C/C2=C(N3CCOCC3)C(=C/c3ccc([N+](=O)[O-])cc3)/CC2)ccc1=O | -1.0 | 0.4 | -1.3 | 0.2 | 11.5*
Cc1nnc(SCC(=O)N(C)c2ccccc2)n1-n1cccc1 | . | . | 4.7* | . | .
COc1ccc(NC(=O)c2ccc3nc[nH]c3c2)c(OC)c1 | -1.4 | 0.5 | 1.3 | 1.1 | -1.2
CCOc1ccc(NC(=O)C(c2ccccn2)N(C(=O)CCl)c2ccc(OC)cc2)cc1 (stereo not given) | 2.4* | -0.2 | 1.0 | 10.1* | 10.7*
Cc1[nH]c2ccccc2c1CC(=O)Nc1ccc(Nc2cccnc2)c(-c2ccc(OC(F)(F)F)cc2)c1 | 0.0 | -0.8 | . | 1.6 | 1.0
CCOC(=O)c1ccc(-c2ccc3c(c2)CCC3)nc1C | -0.5 | 2.1 | 1.9 | 5.6* | 10.4
CN(CC(=O)Nc1ccc(F)cc1)C(=O)COC(=O)CN1C(=O)NC2(CCCC2)C1=O | -0.7 | 0.7 | -0.2 | 5.8* | -0.3
CS(=O)(=O)N(CC(=O)Nc1ccccc1-c1ccccc1)c1ccccc1 | -0.5 | -0.3 | 0.2 | 0.2 | -1.3
Cc1ccc(-c2noc(-c3ccccc3C(=O)N3CCN(C)CC3)n2)cc1 | -0.2 | 1.0 | 0.2 | 6.6* | 4.4
C/C(CC(=O)NCc1ccccc1Cl)=N/NC(=O)c1ccccn1 | -0.4 | 2.5 | 0.2 | 5.1 | 10.7*
COc1ccccc1C=NNC(=O)CSc1nc2ccccc2n1Cc1ccc(Cl)cc1 | -1.5 | 0.2 | . | 0.9 | -1.3
CC(C)=CC(=O)Nc1nnc(-c2ccccc2C)s1 | -0.8 | 1.6 | 5.2* | 0.3 | 5.9
CC(C)c1nnc(NC(=O)c2sc3ccccc3c2Cl)s1 | -0.1 | 1.1 | 2.6 | 5.9* | 9.7
COc1ccc(C#Cc2c(-c3ccsc3)oc3ccc(-c4cc(OC)c(OC)c(OC)c4)cc23)cc1 | -0.7 | -0.6 | 0.4 | 5.6* | 4.2
COc1ccc(S(=O)(=O)NCC(c2ccc3c(c2)OCO3)N2CCN(C)CC2)cc1OC (stereo not given) | -0.7 | 0.2 | 0.6 | 0.5 | 2.4
CCCc1nnc(NC(=O)CCC(=O)N2CCN(S(=O)(=O)c3ccc(C)cc3)CC2)s1 | 1.1* | -0.9 | -1.9 | -1.8 | -0.2
O=C(c1cc(-c2ccccc2O)on1)N1CCOCC1 | -0.5 | 1.0 | 2.8 | -0.1 | 8.7
CN(C(=O)CSc1nnc(-c2cccs2)n1N)c1ccccc1 | -1.0 | 0.0 | 0.2 | 0.4 | -0.9
Cc1cc(Cl)ccc1NC(=S)Nc1ccccn1 | 0.3 | 0.0 | 4.3* | 0.9 | 6.0
COC(=O)C[C@@H]1C[C@@H]2c3cc(NS(=O)(=O)c4ccccc4)ccc3O[C@@H]2[C@@H](CO)O1 | -1.5 | 0.8 | 1.1 | 0.3 | 12.8*
Brc1ccc(-c2csc(N3CCC(c4nn[nH]n4)CC3)n2)cc1 | -1.2 | . | . | -0.5 | 0.9
COc1ccc(C(=O)C=Cc2cccs2)c(O)c1 | -1.1 | 3.3 | -0.4 | 2.5 | 11.0*
Fc1ccc(CNCC2CCCO2)cc1 (stereo not given) | -0.6 | 0.0 | 4.3* | 0.1 | -1.4
N/C(=N\OC(=O)c1cccs1)c1cccc(Br)c1 | 0.2 | 1.9 | 2.6 | 2.1 | 8.6
COC(=O)[C@H](C(C)C)N1CCc2nnn(CC3CCCCC3)c2-c2ccccc2S1(=O)=O | -0.8 | -0.1 | . | -3.7 | -0.6
